# Screens as filed in PubChem.
# SRC1 inh: inhibitors of human steroid receptor coactivator 1 (SRC1); HEK293 GAL4-SRC1 luciferase reporter, luminescence; inhibition, % at 3.6 µM; hit rate 0.12% among 360,000;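 active means inhibition above the campaign mean plus 3 SD, with each screening campaign given its own cutoff, cut at about 60% in these data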;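 further: 0% = DMSO treated cells and 100% = gossypol at 36 µM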
# SRC3 inh: human NCOA3 inhibition | hit rate 0.17% among 360,000 | AID 588352 | inhibition, % at 3.6 µM | HEK293 GAL4-SRC3 luciferase reporter, luminescence | Q9Y6Q9;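 active means inhibition above a per-campaign cutoff, the mean of all compounds plus 3 SD, cut at about 60% in these data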;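 further: 0% = DMSO-treated cells and 100% = gossypol-treated cells at 36 µM; higher means less SRC3-driven luciferase light from the GAL4 reporter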
# GalR3 antagonist: human GalR3 antagonism | O60755 | HEK293 GalR3-CNG cAMP membrane potential fluorescence; galR3 body fused to GalR1 C-terminus | inhibition, % at 3 µM | hit rate 0.44% among 360,000 | AID 651719;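 active means inhibition above the screen-wide average plus 3 SD, cut at about 13% in these data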;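 further: forskolin and galanin both at EC90 stimulate the cells; cAMP rise reported by CNG channel membrane potential dye signal; 0% = forskolin plus galanin with DMSO and 100% = forskolin alone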
# NR2F2 inh: inhibitors of human COUP-TFII (NR2F2); HEK293T NGFI-A luciferase reporter, luminescence; AID 686940; P24468; hit rate 0.7% among 370,000; inhibition, % at 8.6 µM;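 active means inhibition above a per-plate cutoff, mean inhibition of test wells between control levels plus 3 SD, cut at about 38% in these data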;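 further: cells cotransfected with COUP-TFII expression vector driving the NGFI-A reporter; 0% = median of COUP-TF2 test wells and 100% = reporter-only cells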
# LRH-1 inv ag: inverse agonists of human LRH-1 (NR5A2); O00482; HEK293T StAR-luciferase reporter, LRH-1 transfected, 24 h; inhibition, % at 3.6 µM; hit rate 0.13% among 360,000; AID 602396;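 active means inhibition above the mean inhibition of all tested compounds plus 3 SD, cut at about 73% in these data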;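 further: 0% = DMSO wells and 100% = reporter-only cells lacking LRH-1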
# Target sequence (O00482 whole entry, looked up): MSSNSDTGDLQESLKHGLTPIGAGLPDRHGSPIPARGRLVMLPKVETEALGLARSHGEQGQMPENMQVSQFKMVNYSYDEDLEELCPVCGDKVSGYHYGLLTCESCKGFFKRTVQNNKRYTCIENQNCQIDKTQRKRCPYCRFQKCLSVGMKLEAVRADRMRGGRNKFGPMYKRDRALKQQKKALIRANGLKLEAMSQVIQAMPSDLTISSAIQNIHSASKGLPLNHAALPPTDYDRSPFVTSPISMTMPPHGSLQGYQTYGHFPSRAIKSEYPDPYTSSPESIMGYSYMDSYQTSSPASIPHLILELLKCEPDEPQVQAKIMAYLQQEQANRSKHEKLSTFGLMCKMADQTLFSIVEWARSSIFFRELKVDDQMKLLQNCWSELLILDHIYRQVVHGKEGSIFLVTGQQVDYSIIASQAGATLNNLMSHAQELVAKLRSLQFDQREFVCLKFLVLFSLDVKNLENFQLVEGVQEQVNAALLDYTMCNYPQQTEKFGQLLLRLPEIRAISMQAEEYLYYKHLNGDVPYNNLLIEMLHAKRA
# NCOA2 inhibitor: human SRC2 (NCOA2) inhibition. hit rate 0.17% among 370,000. Q15596. HEK293 GAL4-SRC2 luciferase reporter, luminescence. inhibition, % at 9 µM. AID 651957;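 active means inhibition above the mean inhibition of all tested compounds plus 3 SD, set per campaign, cut at about 52% in these data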;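 further: 0% = DMSO treated cells and 100% = cells given Gossypol at 36 µM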
# GalR3 conf: GalR3 (human) antagonism, confirmation. HEK293 GalR3 CNG cAMP biosensor, membrane potential fluorescence; galR3 fused to GalR1 carboxy tail; challenged with forskolin and galanin at EC90. AID 652245. inhibition, % at 3 µM. shares compounds with GalR3 antagonist. hit rate 59% among 1,600;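 active means inhibition above the primary screen's cutoff, the mean inhibition of all screened compounds plus 3 SD, cut at about 13% in these data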;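 further: 0% = forskolin plus galanin and 100% = forskolin alone with DMSO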
# HEK-CNG parental: acts as nonspecific agonist in parental HEK-CNG cells; shares compounds with GalR3 antagonist; activation, % at 3 µM; hit rate 10% among 1,600; HEK293-CNG parental cells, cAMP membrane potential fluorescence; normalised: DMSO wells 0%, forskolin wells 100%; in the data active means activation above about 1.3%
# The depositor's hits bear a star; . = not tested or not shown. In the library only some 1.1% were active in any assay of this set; here they are far more common.
SMILES,SRC1 inh,SRC3 inh,GalR3 antagonist,NR2F2 inh,LRH-1 inv ag,NCOA2 inhibitor,GalR3 conf,HEK-CNG parental
CCOc1ccc(NC(=S)NC(=O)c2c(Br)cnn2C)c([N+](=O)[O-])c1,-6,-20,-1,-7,-37,-50,.,.
COc1ccc(O)c(C(=O)c2cnn(-c3ccccn3)c2)c1,-40,-30,-4,-30,-97,-39,.,.
Cc1cccc(C)c1OCCn1nc(C(=O)O)c2ccccc2c1=O,-75,-93,16*,-14,-34,-7,24*,0
O=c1cc(-c2ccc(O)cc2)oc2c1ccc1ccccc12,4,12,-9,5,-14,-24,.,.
CCOc1ccc(CO/N=C/c2c(C)[nH]c(=O)[nH]c2=O)cc1,-14,2,22*,-3,-14,-21,21*,0
COc1cc(-c2ccc(=O)[nH]n2)ccc1OC(F)F,8,7,16*,-42,10,-28,34*,0
Cn1c(=O)c2c(nc(NCCCN3CCOCC3)n2Cc2ccc(Cl)cc2)n(C)c1=O,0,15,14*,-2,-12,-13,15*,0
CCCCCCCCN1C(=O)[C@@H](CC(=O)N2CCN(C(=O)c3ccco3)CC2)C[C@@]2(C(=O)OC)C1=C[C@H](C(C)C)O[C@@H]2C1CC1,.,.,.,6,.,-4,.,.
O=C(CN1CCN(Cc2ccccc2F)C1=O)NC1CCCC1,4,9,13*,-8,-2,-27,4,0
CCn1c(C)c(C(C)=O)c(N2CCN(c3ccccc3)CC2)nc1=S,-2,-1,42*,12,-5,7,3,0
O=C(O)CNc1ncccc1[N+](=O)[O-],10,13,17*,-11,-3,11,-1,0
CCCN1C(=O)c2n[nH]c(C)c2C1c1ccc2c(c1)OCO2 (stereo not drawn),.,.,-1,-3,.,-15,.,.
COc1cc(C=Nn2c(-c3cc(C)[nH]n3)n[nH]c2=S)cc(Br)c1O,.,.,.,-4,.,-19,.,.
COc1ccc(C(=O)NC(=O)CSc2n[nH]c(N)n2)cc1,1,8,-4,-18,-10,-8,.,.
O=C(Cn1nnc(-c2ccccc2F)n1)Nc1ccc(Cl)c(Cl)c1,.,.,.,21,.,13,.,.
COc1cccc(C2c3c(-c4cc(Cl)c(C)cc4O)n[nH]c3C(=O)N2Cc2cccnc2)c1 (stereo not drawn),-4,2,12,11,4,0,.,.
O=c1oc2ccccc2c2c1C(c1ccc(Cl)cc1)Nc1ccc3ccccc3c1-2 (stereo not drawn),3,-2,15*,-10,7,-1,-2,0
Cc1ccc(S(=O)(=O)N2CCN(C(=O)COC(=O)CCOc3ccc(C(C)(C)C)cc3)CC2)cc1,10,-13,20*,-19,-9,-30,20*,-1
COc1ccc(CC(=O)N2CCN(c3ccc(C4=NNC(=O)CC4C)cc3)CC2)cc1 (stereo not drawn),-11,-13,76*,0,15,-16,87*,0
CCOC(=O)N1CCN(C(=O)C[C@@H]2C(=O)N(CCc3ccc(Cl)cc3)/C3=C/CCCCC[C@@]32C(=O)OCC)CC1,.,.,.,17,.,20,.,.
CC(C)(C)c1ccc(-c2nnc(SCC(=O)Nc3ccccc3-c3ccccc3)n2Cc2ccco2)cc1,.,.,.,11,.,-20,.,.
CC(C)[C@H](NC(=O)c1c(F)cccc1F)C(=O)N1CCN(c2ccc(F)cc2)CC1,1,-17,13*,-27,-6,-5,4,0
Cc1nc(SCc2nc3ccc(C(=O)c4ccccc4)cc3[nH]2)c2oc3ccccc3c2n1,-46,-20,14*,-15,12,-19,22*,0
C[C@H]1[C@@H](OC(=O)Nc2ccccc2Cl)CC[C@@]23CCCN2C(=O)CCC[C@@H]13,.,.,.,4,.,.,.,.
Cc1ccc(NC(=O)Cn2nnc(-c3ccccc3F)n2)cc1C,.,.,.,5,.,-8,.,.
SMILES,SRC1 inh,SRC3 inh,GalR3 antagonist,NR2F2 inh,LRH-1 inv ag,NCOA2 inhibitor,GalR3 conf,HEK-CNG parental
CCN(CC)Cc1c(O)ccc2occ(C(=O)c3ccc(OC)cc3)c12,13,3,-5,-20,4,-28,.,.
Cc1ccc(NC(=O)CSc2ncn[nH]2)cc1S(=O)(=O)N1CCOCC1,6,3,18*,14,-10,-4,8,0
COc1ccccc1NC(=O)CSc1nc(N)c(-c2ccccc2)c(=O)[nH]1,9,7,46*,-24,6,-20,38*,1
O=C(/C=C/c1cn(-c2ccccc2)nc1-c1cccnc1)NCCN1CCOCC1,4,8,18*,-11,15,12,14*,0
O=C(NC1CCCCC1c1ccccc1)c1ccccc1 (stereo not drawn),-3,-3,16*,-50,-17,-17,4,0
COC(=O)c1cc(-c2cc(F)cc(OC)c2)c(=O)n2c1CCC2,.,.,.,0,.,7,.,.
COc1cc2c3c(c1)C(C)=CC(C)(C)N3C(=O)C2=O,-16,6,14*,-7,3,-12,9,1
Nc1nc2c(ncn2[C@@H]2O[C@H](C(=O)NCC(c3ccccc3)c3ccccc3)[C@@H](O)[C@H]2O)c(=O)[nH]1,.,.,-6,-4,.,-3,.,.
COc1cccc(CN[C@@H]2CC[C@@]34CCCN3C(=O)CCC[C@H]4C2)c1,.,.,.,-9,.,.,.,.
CNC(=S)N/N=C/c1ccc(OCC(=O)Nc2c(C)cc(C)cc2C)c(OC)c1,11,-4,19*,4,8,-13,23*,0
COC(=O)[C@]12C=CCN1[C@@H](c1ccc(Cl)cc1)c1c(c3ccccc3n1S(=O)(=O)c1ccc(C)cc1)C2,.,.,.,1,.,16,.,.
COc1cccc(Cn2nc(C(=O)O)c3ccccc3c2=O)c1,-2,10,19*,0,19,-26,16*,0
Cc1cc(C)c2nc(N3C(=O)C(O)=C(C(=O)c4ccco4)C3c3ccc(O)cc3)sc2c1 (stereo not drawn),-13,11,45*,-10,-13,-5,12,1
CCn1c(=O)[nH]c(=O)c2c(N)c(C(=O)c3ccccc3OC)sc21,10,19,15*,-9,18,-5,-1,1
Cc1ccc(-c2nnn(CC(=O)N(Cc3cccs3)C(C(=O)NCC3CCCO3)c3ccco3)n2)o1 (stereo not drawn),-1,12,-3,3,16,17,.,.
O=C(O)c1nn(CCSc2ccccc2F)c(=O)c2ccccc12,-27,-13,27*,-15,1,-9,9,0
